# Many of the other results were omitted from the sample, so the strongest signals are more common in it than they were.
# B1: CVNH3T (Magnaporthe grisea) (protein)
# chain: GSHIGPYGNYAGNFSGSSRDICLDGARLRAECRRGDGGYSTSVIDLNRYLSNDNGHFRWVSGGGGGGGTATVTVQQGDTLRDIGRRFDCDFHEIARRNNIQNEDLIYPGQVLQVPTKGGSGGGAGNFWDSARDVRLVDGGKVLEAELRYSGGWNRSRIYLDEHIGNRNGELIHC
# Key:
# Experiment in all cases: glycan array binding signal (z-score within array); higher = stronger binding
# Details in all cases: glycan notation: IUPAC condensed, linker removed
# [1] = molecular target: Fuc(a1-2)Gal
# In short: (§1)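 The Consortium for Functional Glycomics database supplied 3228 glycan arrays, of which those lacking an available protein sequence were dropped. The binding signal, a within-array Z-score, was averaged across arrays of the same protein sequence and across linkers. Negative scores can be read as non-binding.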
# [2] = molecular target: Fuc(a1-2)[Gal(a1-3)]Gal(b1-4)GlcNAc
# In short: as §1
# [3] = molecular target: Fuc(a1-2)[Gal(a1-3)]Gal(b1-4)[Fuc(a1-3)]GlcNAc
# In short: as §1
# [4] = molecular target: Gal(a1-4)Gal(b1-4)GalNAc
# In short: as §1
# [5] = molecular target: Gal(b1-2)Gal
# In short: as §1
# [6] = molecular target: Gal(b1-3)GalNAc(b1-3)Gal(a1-4)Gal(b1-4)Glc
# In short: as §1
# [7] = molecular target: Gal(b1-4)Glc6S
# In short: as §1
# [8] = molecular target: GlcNAc(a1-3)Gal(b1-4)GlcNAc
# In short: as §1
# [9] = molecular target: GlcNAc(b1-2)Gal(b1-3)GlcNAc
# In short: as §1
# [10] = molecular target: GlcNAc(b1-3)[GlcNAc(b1-6)]GlcNAc
# In short: as §1
# [11] = molecular target: GlcNAc(b1-4)Gal(b1-4)GlcNAc
# In short: as §1
# [12] = molecular target: GlcNAc(b1-4)GlcNAc(b1-4)GlcNAc(b1-4)GlcNAc(b1-4)GlcNAc
# In short: as §1
# [13] = molecular target: Man(a1-3)[Man(a1-6)]Man(a1-6)[Man(a1-3)]Man(b1-4)GlcNAc(b1-4)GlcNAc
# In short: as §1
# [14] = molecular target: Neu5Ac(a2-3)Gal(b1-3)GalNAc(b1-3)Gal(a1-4)Gal(b1-4)Glc
# In short: as §1
# [15] = molecular target: Neu5Ac(a2-3)Gal(b1-3)GlcNAc
# In short: as §1
# [16] = molecular target: Neu5Ac(a2-3)Gal6S(b1-4)[Fuc(a1-3)]GlcNAc
# In short: as §1
# [17] = molecular target: Neu5Ac(a2-6)GalNAc
# In short: as §1
# [18] = molecular target: Neu5Gc(a2-3)Gal(b1-3)[Fuc(a1-4)]GlcNAc
# In short: as §1
binder,measurement,setting,value
B1,glycan array binding signal (z-score),[1],-0.223
same,glycan array binding signal (z-score),[2],-0.23
same,glycan array binding signal (z-score),[3],-0.226
same,glycan array binding signal (z-score),[4],5.47
same,glycan array binding signal (z-score),[5],-0.185
same,glycan array binding signal (z-score),[6],6.38
same,glycan array binding signal (z-score),[7],-0.229
same,glycan array binding signal (z-score),[8],-0.239
same,glycan array binding signal (z-score),[9],-0.233
same,glycan array binding signal (z-score),[10],-0.222
same,glycan array binding signal (z-score),[11],-0.22
same,glycan array binding signal (z-score),[12],5.39
same,glycan array binding signal (z-score),[13],-0.23
same,glycan array binding signal (z-score),[14],6.23
same,glycan array binding signal (z-score),[15],-0.152
same,glycan array binding signal (z-score),[16],-0.226
same,glycan array binding signal (z-score),[17],-0.209
same,glycan array binding signal (z-score),[18],-0.175

# — the supplement of paper PMC8728848
